Results published in PubChem BioAssay.

Assay: blockers of RIG-like receptor reporter activation – cell-based, Sendai virus stimulus, luciferase, 10K MLSCN set, TLR/RLR signaling modifier project, primary screen (AID 602276;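 active = inhibition at or above 50% at 10 µM; inactive = inhibition below 50%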;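 also: firefly luciferase from ISG56 promoter only with Renilla not read in this screen; 0% = Sendai virus plus DMSO and 100% = medium plus DMSO without virus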)
Conditions: HEK293 RL24 IRF3 luciferase reporter, at 10 µM, active compounds read high

inhibition, inactive:
COc1ccccc1N1CCN(C(=O)c2cc(-c3ccc(Cl)c(Cl)c3)on2)CC1 1.29%
COc1ccc(CN(CC(=O)NCC2CCCO2)C(=O)CCC(=O)Nc2cc(C)on2)cc1 (centres undefined) -9.53%
CCc1ccc2[nH]c(=O)c(C(c3nnnn3CC3CCCO3)N3CCN4CCCC4C3)cc2c1 (centres undefined) 9.53%
COc1ccc(OC)c(NC(=O)C23CCC(C)(C(=O)C2)C3(C)C)c1 (centres undefined) 12.9%
CC(C)(C)NS(=O)(=O)c1ccc(CCC(=O)O)cc1 9.55%
COc1ccc(COC(=O)c2n[nH]c3ccccc23)cc1F -16.1%
O=C(NC1CCCC1)C(NS(=O)(=O)c1cccc2nsnc12)c1ccccc1 (centres undefined) 17.9%
COc1ccc(C(C)NC(=O)c2ccoc2C)cc1OC (centres undefined) 14.4%
Cc1ccc(C(O)c2nc3ccccc3n2C(C)C)cc1 (centres undefined) 20%
CCOC(=O)c1cc(CC)sc1NC(=O)COC 2.16%
COc1ccccc1C1N(c2ccc(F)cc2)C(=O)C2CCCN21 (centres undefined) 9.07%
CCC1CCCCN1CCCNC(=O)c1ccc(CS(=O)(=O)Cc2ccccc2F)o1 (centres undefined) 6.88%
Cc1cc(C)n2nc(SCC(=O)N(C)Cc3ccccc3)nc2n1 -13.5%
O=C(NCC(=O)N(c1cccnc1)C(C(=O)NC1CCCCC1)c1cccnc1)c1ccco1 (centres undefined) 9.81%
O=C(Nc1sccc1C(=O)NCc1ccco1)c1cccnc1 5.47%
COc1ccc(Cl)c(N2CCN(CCCNC(=O)Nc3ccc(C)cc3)CC2)c1 2.1%
Cc1cccc(OCC(=O)Nc2cc(C)ccc2O)c1 10.8%
COCc1nnc(SCC(=O)NC(C)c2ccccc2)n1-c1ccccc1 (centres undefined) 14.7%
COc1ccccc1N(CC(=O)NC1CCCC1)C(=O)c1csnn1 -0.44%
Cc1cccc(NC(=O)CCCCCN2C(=O)c3ccccc3C2=O)n1 15.6%
O=C(Cc1cccs1)N(c1ccccc1)C1C=CS(=O)(=O)C1 (centres undefined) 10.7%
Cc1ccc(Cn2c(SCC(N)=O)nc3c2c(=O)n(C)c(=O)n3C)cc1 0.352%
COc1cccc(CN2C(=O)C3(C(C#N)=C(N)OC4=C3C(=O)CCC4)c3ccccc32)c1 (centres undefined) 12.7%
COc1cccc(OCc2nnc(SCC(=O)OCc3ccccc3)o2)c1 10.1%

Assay: TLR3 IRF3 reporter activation blockers – cell-based, poly I:C stimulus, luciferase, 10K MLSCN set, primary screen (AID 602277)
Conditions: HEK293-TLR3 RL24 IRF3 luciferase reporter, at 10 µM, active compounds read high

inhibition, inactive:
O=C(NCc1ccco1)c1cccc(S(=O)(=O)N2CCCCC2)c1 -7.47%
O=C(O)c1ccc(C2SCC(=O)N2Cc2ccccc2)cc1 (centres undefined) 0.315%
Nc1cc(N)nc(SCc2ccccc2)n1 -101%
O=C(NCCCN1CCN(c2cccc(Cl)c2)CC1)c1ccc(N2CCCC2=O)cc1 0.162%
COc1ccccc1-n1c(SCC(=O)NC(C)(C)C)nnc1-c1ccco1 15.6%
O=C(NCc1ccco1)c1cc2sccc2n1Cc1ccccc1 -28.5%
CC(Sc1n[nH]c(=O)[nH]c1=O)C(=O)OCc1ccccc1 (centres undefined) 10.9%
COc1ccc(OC)c(Nc2nc(-c3cccs3)cs2)c1 -5.46%
COc1cc(NC(=O)Nc2cccc(C(C)=O)c2)cc(OC)c1OC 12.9%
CN1CCN(c2ccc(Cl)cc2NC(=O)c2cccc(S(=O)(=O)N(C)C)c2)CC1 12.4%
Brc1ccc2ncnc(Nc3ccc(N4CCOCC4)cc3)c2c1 1.52%
COc1ccc(Cl)cc1NC(=O)CSc1nncn1-c1cccnc1 22.7%
COc1cccc(NC(=O)c2ccccc2NS(C)(=O)=O)c1 13.1%
O=S(=O)(c1cccc2c(S(=O)(=O)N3CCCC3)cccc12)N1CCCC1 21.9%
CCN1CCN(c2nc3c(c(=O)n(C)c(=O)n3C)n2Cc2cccc3ccccc23)CC1 18.7%
Cn1c(-c2ccccc2)cnc1SCc1nc2ccccc2c(=O)[nH]1 -54%
COc1ccccc1N1CCN(C(=O)c2cc(-c3ccc(Cl)c(Cl)c3)on2)CC1 -2.55%
COc1ccc(CN(CC(=O)NCC2CCCO2)C(=O)CCC(=O)Nc2cc(C)on2)cc1 (centres undefined) -6.1%
CCc1ccc2[nH]c(=O)c(C(c3nnnn3CC3CCCO3)N3CCN4CCCC4C3)cc2c1 (centres undefined) 4.74%
COc1ccc(OC)c(NC(=O)C23CCC(C)(C(=O)C2)C3(C)C)c1 (centres undefined) 26.7%
CC(C)(C)NS(=O)(=O)c1ccc(CCC(=O)O)cc1 4.51%
COc1ccc(COC(=O)c2n[nH]c3ccccc23)cc1F -49.8%
O=C(NC1CCCC1)C(NS(=O)(=O)c1cccc2nsnc12)c1ccccc1 (centres undefined) 17.3%
COc1ccc(C(C)NC(=O)c2ccoc2C)cc1OC (centres undefined) 19.8%
Cc1ccc(C(O)c2nc3ccccc3n2C(C)C)cc1 (centres undefined) 11.8%
CCOC(=O)c1cc(CC)sc1NC(=O)COC 4.15%
COc1ccccc1C1N(c2ccc(F)cc2)C(=O)C2CCCN21 (centres undefined) 14.8%
CCC1CCCCN1CCCNC(=O)c1ccc(CS(=O)(=O)Cc2ccccc2F)o1 (centres undefined) 20.5%
Cc1cc(C)n2nc(SCC(=O)N(C)Cc3ccccc3)nc2n1 -9.42%
O=C(NCC(=O)N(c1cccnc1)C(C(=O)NC1CCCCC1)c1cccnc1)c1ccco1 (centres undefined) 6.29%
O=C(Nc1sccc1C(=O)NCc1ccco1)c1cccnc1 -21.6%
COc1ccc(Cl)c(N2CCN(CCCNC(=O)Nc3ccc(C)cc3)CC2)c1 -5.24%
Cc1cccc(OCC(=O)Nc2cc(C)ccc2O)c1 15.6%
COCc1nnc(SCC(=O)NC(C)c2ccccc2)n1-c1ccccc1 (centres undefined) 14.9%
COc1ccccc1N(CC(=O)NC1CCCC1)C(=O)c1csnn1 1.68%
Cc1cccc(NC(=O)CCCCCN2C(=O)c3ccccc3C2=O)n1 15.2%
O=C(Cc1cccs1)N(c1ccccc1)C1C=CS(=O)(=O)C1 (centres undefined) 15.6%
Cc1ccc(Cn2c(SCC(N)=O)nc3c2c(=O)n(C)c(=O)n3C)cc1 2.84%
COc1cccc(CN2C(=O)C3(C(C#N)=C(N)OC4=C3C(=O)CCC4)c3ccccc32)c1 (centres undefined) 14.6%
COc1cccc(OCc2nnc(SCC(=O)OCc3ccccc3)o2)c1 7.69%
